In the library only some 4.8% were active in any assay of this set; here they are far more common.
SMARCA2 act: SMARCA2 function activation, primary screen | AID 652017 | activation, % at 9.1 µM | MG213 cells, MMTV-luciferase reporter, dexamethasone, overnight | 1% of 370,000 active; in the data active = activation above about 7.8%;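 note: 0% = vehicle wells and 100% = reference activator wells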
ssDAF12 agonist: activators of S. stercoralis DAF-12 nuclear receptor; HEK293 ssDAF-12/GRIP1 lit1-tk-luc reporter, luminescence; % of 3 µM dafachronic acid response; activation, % at 6.8 µM; 1% of 370,000 active; AID 652126;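 active = activation above the mean over all tested compounds plus 3 SD, cut at about 0.9% in these data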;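 note: 0% = DMSO-only wells and 100% = 3 µM delta7-dafachronic acid wells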
DAX1 inh-1: blocks DAX1 repression of SF-1 activated StAR promoter | HEK293T StAR-luciferase reporter, SF-1/DAX-1 repression relief | inhibition, % at 6.8 µM | 1.1% of 370,000 active | AID 652010;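 active = inhibition above the mean over all tested compounds plus 3 SD, cut at about 3.6% in these data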;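 note: 0% = DAX-1 cells with DMSO and 100% = cells lacking DAX-1 with DMSO; higher inhibition means more luminescence from relief of DAX-1 repression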
DAX1 inh-2: NR0B1 (DAX1) inhibition; HEK293 Gal4-DAX1 luciferase reporter, luminescence; inhibition, % at 6.75 µM; 0.99% of 340,000 active; AID 504766;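 active = inhibition above the mean over all tested compounds plus 3 SD, cut at about 4.2% in these data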;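 note: 0% = DAX1-transfected cells with DMSO and 100% = empty-vector control cells with DMSO; inhibition shows as a rise in luminescence from relieved DAX1 repression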
Target sequence (P51843 207-470 limits assumed): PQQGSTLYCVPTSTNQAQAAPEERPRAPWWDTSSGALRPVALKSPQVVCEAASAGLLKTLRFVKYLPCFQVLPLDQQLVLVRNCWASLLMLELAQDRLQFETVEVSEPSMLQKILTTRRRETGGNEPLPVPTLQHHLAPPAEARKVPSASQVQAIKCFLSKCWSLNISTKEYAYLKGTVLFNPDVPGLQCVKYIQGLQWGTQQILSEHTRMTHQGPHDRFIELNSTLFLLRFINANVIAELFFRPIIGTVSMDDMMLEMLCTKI
hcDAF12 agonist: activates DAF-12 receptor from parasite H. contortus | HEK293 hcDAF-12 lit1-tk-luc reporter, luminescence; 0% DMSO, 100% Δ7-dafachronic acid | 1.4% of 370,000 active | activation, % at 6.8 µM;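 active = activation above the mean of all tested compounds plus 3 SD, cut at about 5.5% in these data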;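 note: 100% = response to 3 µM Δ7-dafachronic acid high control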
hgDAF12 agonist: agonists of H. glycines DAF-12 nuclear receptor | HEK293 GAL4-hgDAF12 UAS-luciferase reporter, agonist luminescence; normalized to butyrate control | activation, % at 6.8 µM | 1.8% of 370,000 active;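 active = activation above a cutoff set at the mean of all screened compounds plus 3 SD, cut at about 10% in these data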;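 note: 0% = DMSO wells and 100% = sodium butyrate wells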
LXR ag: counter-screen for hcDAF-12 agonists: agonists of human LXR-beta; shares compounds with hcDAF12 agonist; HEK293 Gal4-LXR tk-luc reporter, luminescence, 24 h; normalized: DMSO 0%, positive control 100%; activation, % at 6.8 µM; 3,400 tested, under 10 active; AID 743027;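 active = mean percent activation of the reporter above a cutoff set as the average over tested compounds plus their standard deviation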
hcDAF12 ag: hcDAF-12 agonism, confirmation assay. HEK293 hcDAF-12 lit1-tk-luc reporter, luminescence; % of Δ7-dafachronic acid response. AID 743032. shares compounds with hcDAF12 agonist. 61% of 3,400 active. activation, % at 6.8 µM;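 active = mean activation across triplicate tests above the threshold derived from the earlier primary screen, cut at about 5.5% in these data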;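 note: 0% = DMSO only wells and 100% = 3 µM Δ7-dafachronic acid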
Active calls of the source: *; / = no result given.

SMILES	SMARCA2 act	ssDAF12 agonist	DAX1 inh-1	DAX1 inh-2	hcDAF12 agonist	hgDAF12 agonist	LXR ag	hcDAF12 ag
Cc1cc(C)n(-c2ccc(C(=O)Nc3nc4ccccc4s3)cc2)n1	7	0	2	2	2	9	/	/
O=C(O)Cc1sc(Nc2cccc3ccccc23)nc1-c1ccc(Cl)cc1	-1	0	0	0	6.7*	-1	0	2
COc1ccc(-n2c(SCC(=O)Nc3ccccc3-c3ccccc3)nnc2-c2ccco2)cc1	-6	-2	-1	/	-4	-2	/	/
C/C(C=NNC(=O)CSc1nnc(-c2ccccc2)n1-c1ccc(C)cc1)=C\c1ccco1	2	-1	0	/	-2	-1	/	/
C=CCN1C[C@H](COC(=O)c2cccc(C)c2)Oc2cccc(F)c2S1(=O)=O	-1	-1	-2	/	-1	-3	/	/
O=C(Nc1ccc2c(c1)OCCO2)c1cccc2nc3ccccc3nc12	3	-2	-1	0	-2	3	/	/
Cc1sc(NC(=O)c2ccc(Cl)s2)c(C(N)=O)c1C	0	2.0*	2	4.6*	10*	13*	1	14*
O=C(Nn1cnnc1)c1cc(-c2ccccn2)nc2ccccc12	7	1.3*	2	0	11*	6	0	4
Cc1ccc(-c2nc3cc(C)ccc3o2)cc1	5	1.7*	3	3	11*	12*	2	21*
C[C@H](CO)N1C[C@H](C)[C@H](CN(C)Cc2cccc(F)c2)Oc2ncc(C3=CCCC3)cc2C1=O	-5	-1	-1	/	0	4	/	/
Cc1ccc(C(=O)NC2CCCCN(Cc3ccc(Cl)cc3)C2=O)c(C)c1 (stereo unspecified)	-3	-1	1	/	-2	0	/	/
Cc1cc(C)n(CCNC(=O)[C@@H](Cc2ccccc2)NC(=O)[C@H]2O[C@@H](n3ccc(=O)[nH]c3=O)[C@H](O)[C@@H]2O)n1	-1	-1	2	/	1	3	/	/
COc1cccc(NC(=O)Nc2c(-c3ccc(C)cc3)nc3ncccn23)c1	-1	0	0	/	2	2	/	/
CC1CCCCN1CCCNC(=O)c1ccc(Br)cc1 (stereo unspecified)	0	-1	0	-1	0	2	/	/
CN(CCCNC(=O)c1cc2c(Cl)nc3ccccc3c2s1)Cc1ccccc1	7	-1	1	0	-1	-2	/	/
CC1CN(c2nc3ccccc3nc2SCC(=O)N2CCN(S(=O)(=O)c3ccc(F)cc3)CC2)CC(C)O1 (stereo unspecified)	-4	-1	-3	/	-4	-4	/	/
Cc1ccc(C(=O)Oc2oc(-c3ccccc3)nc2C=Nc2ccc(N(C)C)cc2)cc1	1	1.8*	2	2	8.1*	12*	0	1
O=C(NC(=S)Nc1ccc(Br)cn1)c1cccs1	7	2.0*	3	6.1*	13*	14*	2	12*
COc1ccc(C(=O)/C=C/Nc2ccccn2)c(OC)c1	2	1	3	/	3	9	/	/
C/C(CC(=O)Nc1ccc(Cl)c(C(F)(F)F)c1)=N\NC(=O)c1ccccc1O	-1	1.4*	0	-2	10*	10	0	1
CCC(C)c1ccc(Nc2ncccc2C#N)cc1 (stereo unspecified)	5	0	0	1	7.7*	7	1	8.6*
CCc1cc(C(=O)Nc2ccc(C)cc2Br)cs1	6	1.6*	3.7*	1	9.1*	12*	1	12*
O=C(N/N=C\c1ccc(COc2ccc([N+](=O)[O-])cc2)o1)c1ccc(Cl)cc1	-2	-1	0	0	0	3	/	/
COCC(=O)N[C@@H]1C[C@@H]2O[C@H](CO)CC[C@@H]2O[C@@H]1CCc1ccc(-c2ccccc2)cc1	-4	-1	-1	/	-3	0	/	/
Cc1ccc(C(=O)Nc2sc3c(c2C(=O)NCc2ccco2)CCCC3)cc1	-1	0	0	1	3	6	/	/
SMILES	SMARCA2 act	ssDAF12 agonist	DAX1 inh-1	DAX1 inh-2	hcDAF12 agonist	hgDAF12 agonist	LXR ag	hcDAF12 ag
COc1ccc(-n2nc3ccc(N)cc3n2)cc1	-10	-1	1	-2	-1	1	/	/
CS(=O)(=O)Nc1ccc(C2=NN(S(C)(=O)=O)C(c3ccc4nccnc4c3)C2)cc1 (stereo unspecified)	0	0	0	0	-1	2	/	/
O=C1C2CCCN2C(c2cccc(F)c2)N1c1cccc(Cl)c1 (stereo unspecified)	2	-1	0	1	-1	0	/	/
Cc1ccc(CN2CCCCC(NC(=O)c3cccc([N+](=O)[O-])c3)C2=O)cc1 (stereo unspecified)	-3	-1	-2	/	-2	-2	/	/
Cn1cc(/C=N\NC(=O)c2cccs2)c2ccccc21	5	0	3	6.1*	6.8*	13*	1	4
COc1ccc(-c2nc(NCCCN(C)C)c3ccccc3n2)cc1	5	0	2	6.7*	10.0*	9	0	9.3*
COC(=O)c1nc(NC(=S)NC(=O)c2cccs2)sc1C	0	0	1	0	4	5	/	/
COc1cccc(/C=N/NC(=O)c2ccoc2C)c1	2	0	2	3	7.2*	11*	1	5
Cc1ccc(-c2nc3cc(N)ccc3o2)cc1	-1	1	3.6*	-1	9.8*	13*	2	9.2*
CC(=O)Nc1cccc2ccc(O)cc12	-5	-1	2	-1	6.7*	-1	0	3
O=C(Nc1nccs1)c1ccc(-c2ccccc2Cl)o1	5	2.4*	2	3	6.7*	12*	1	6.2*
CC(C)CCNC(=O)C1CC(c2ccccc2[N+](=O)[O-])=NO1 (stereo unspecified)	2	0	0	2	7.2*	4	0	4
O=C(Nc1ccccc1)c1cn2ccccc2n1	0	0	3	-4	7.0*	10	1	5
O=C1c2ccccc2NC(c2ccc(-c3cccs3)o2)N1O (stereo unspecified)	5	1.0*	2	2	7.1*	12*	1	6.0*
CCN1CCc2nc(NC(=O)c3ccccc3)sc2C1	4	1	4.0*	-1	8.9*	7	1	6.8*
CCSc1ncc(/C=N/Nc2ccc(Cl)cc2)n1C	6	1.6*	3	3	12*	10	1	10.0*
COC[C@@H](OC(C)=O)[C@H]1OCc2ccccc2[C@@H]1/C=C/c1ccccc1	-3	0	0	/	0	1	/	/
C[C@H]1C2CC(OC(=O)NCc3ccccc3)C(C2)[C@H]2CCCCN21 (stereo partly specified)	-2	0	-1	/	-2	6	/	/
c1ccc(N2CC3COc4ccccc4C3=N2)cc1 (stereo unspecified)	3	2.8*	3.9*	4	16*	20*	1	14*
Cc1noc(C)c1S(=O)(=O)N(CC(=O)N1CCn2c1nc1ccccc12)c1ccc(C(C)C)cc1	-1	0	0	3	8.4*	-3	0	5
c1ccc2c(c1)OCc1cn[nH]c1-2	-1	-1	1	-1	-1	-1	/	/
